# According to PubChem BioAssay AID1159580 (chemical genetic matrix, 2015):
# “And” between values parts separate entries of the source, which are not always exact repeats. Equal values may be shown once. Screen size: about 5,500 compounds; about 2,000 (36%) were called active. Not shown: some 18% with an inconclusive outcome. The list shows a part of the results. A number with no mark means an inactive call. Rule as the data show it: active = normalized growth mostly below about 0.91 (no sharp cut-off); inconclusive = no clear call, values can overlap the other calls; inactive = mostly above about 0.92.
# Test: chemical genetic growth profiling, strain panel (AID 1159580);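 also: tested at 20 µM; growth read once vehicle control cultures reached saturation at 30 °C; 1 = growth at the plate median or of vehicle wells; lower values mean less growth of the strain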
# Settings: growth OD
smiles,measurement,setting,value
Cn1c(=O)c2c(ncn2C)n(C)c1=O,normalized growth,"S. cerevisiae deletion strains, locus YJR043C, strain POL32, active compounds read low",1.02
same,normalized growth,"S. cerevisiae deletion strains, locus YJR066W, strain TOR1, active compounds read low",0.97
same,normalized growth,"S. cerevisiae deletion strains, locus YJR075W, strain HOC1, active compounds read low",1
same,normalized growth,"S. cerevisiae deletion strains, locus YKL009W, strain mrt4, active compounds read low",1.03
same,normalized growth,"S. cerevisiae deletion strains, locus YKL068W, active compounds read low",1.01
same,normalized growth,"S. cerevisiae deletion strains, locus YKL085W, strain MDH1 (second series), active compounds read low",0.991
same,normalized growth,"S. cerevisiae deletion strains, locus YKL085W, strain MDH1, active compounds read low",0.991
same,normalized growth,"S. cerevisiae deletion strains, locus YKL160W, strain elf1, active compounds read low",1.02
same,normalized growth,"S. cerevisiae deletion strains, locus YKR001C, strain vps1, active compounds read low",1
same,normalized growth,"S. cerevisiae deletion strains, locus YKR026C, strain gcn3, active compounds read low",0.965
same,normalized growth,"S. cerevisiae deletion strains, locus YKR091W, strain srl3, active compounds read low",0.969
same,normalized growth,"S. cerevisiae deletion strains, locus YLL001W, strain dnm1, active compounds read low",0.932
same,normalized growth,"S. cerevisiae deletion strains, locus YLL026W, active compounds read low",0.962
same,normalized growth,"S. cerevisiae deletion strains, locus YLL041C, strain sdh2, active compounds read low",0.976
same,normalized growth,"S. cerevisiae deletion strains, locus YLR027C, strain aat2, active compounds read low",0.976
same,normalized growth,"S. cerevisiae deletion strains, locus YLR039C, strain RIC1, active compounds read low",0.989
same,normalized growth,"S. cerevisiae deletion strains, locus YLR058C, strain SHM2, active compounds read low",1
same,normalized growth,"S. cerevisiae deletion strains, locus YLR102C, strain apc9, active compounds read low",1.01
same,normalized growth,"S. cerevisiae deletion strains, locus YLR113W, strain HOG1, active compounds read low",1.04
same,normalized growth,"S. cerevisiae deletion strains, locus YLR221C, strain rsa3, active compounds read low",0.89 (active)
same,normalized growth,"S. cerevisiae deletion strains, locus YLR258W, strain gsy2, active compounds read low",0.976
same,normalized growth,"S. cerevisiae deletion strains, locus YLR262C, strain YPT6 (second series), active compounds read low",0.996
same,normalized growth,"S. cerevisiae deletion strains, locus YLR262C, strain YPT6, active compounds read low",0.988
same,normalized growth,"S. cerevisiae deletion strains, locus YLR268W, strain sec22, active compounds read low",1.03
same,normalized growth,"S. cerevisiae deletion strains, locus YLR320W, strain mms22, active compounds read low",0.987
same,normalized growth,"S. cerevisiae deletion strains, locus YLR330W, strain CHS5, active compounds read low",0.999
same,normalized growth,"S. cerevisiae deletion strains, locus YLR342W, strain FKS1 (second series), active compounds read low",1.03
same,normalized growth,"S. cerevisiae deletion strains, locus YLR342W, strain FKS1, active compounds read low",0.983
same,normalized growth,"S. cerevisiae deletion strains, locus YLR357W, strain rsc2, active compounds read low",0.98
same,normalized growth,"S. cerevisiae deletion strains, locus YLR370C, strain arc18, active compounds read low",0.936
same,normalized growth,"S. cerevisiae deletion strains, locus YLR371W, strain rom2, active compounds read low",0.989
same,normalized growth,"S. cerevisiae deletion strains, locus YLR384C, strain iki3, active compounds read low",0.97
same,normalized growth,"S. cerevisiae deletion strains, locus YLR418C, strain cdc73, active compounds read low",0.947
same,normalized growth,"S. cerevisiae deletion strains, locus YML016C, strain PPZ1, active compounds read low",0.995
same,normalized growth,"S. cerevisiae deletion strains, locus YML032C, strain rad52, active compounds read low",1.01
same,normalized growth,"S. cerevisiae deletion strains, locus YML120C, strain ndi1, active compounds read low",0.926
same,normalized growth,"S. cerevisiae deletion strains, locus YML124C, strain tub3, active compounds read low",1
same,normalized growth,"S. cerevisiae deletion strains, locus YMR058W, strain fet3, active compounds read low",0.96
same,normalized growth,"S. cerevisiae deletion strains, locus YMR078C, strain ctf18, active compounds read low",0.995
same,normalized growth,"S. cerevisiae deletion strains, locus YMR125W, strain sto1, active compounds read low",0.954
same,normalized growth,"S. cerevisiae deletion strains, locus YMR129W, active compounds read low",0.988
same,normalized growth,"S. cerevisiae deletion strains, locus YMR205C, strain PFK2, active compounds read low",0.991
same,normalized growth,"S. cerevisiae deletion strains, locus YMR223W, strain ubp8, active compounds read low",1
same,normalized growth,"S. cerevisiae deletion strains, locus YMR231W, strain pep5, active compounds read low",0.987
same,normalized growth,"S. cerevisiae deletion strains, locus YMR307W, strain GAS1, active compounds read low",0.974 and 0.988
same,normalized growth,"S. cerevisiae deletion strains, locus YNL067W, strain RPL9B, active compounds read low",1
same,normalized growth,"S. cerevisiae deletion strains, locus YNL071W, strain lat1, active compounds read low",0.995
same,normalized growth,"S. cerevisiae deletion strains, locus YNL128W, strain TEP1, active compounds read low",0.997
same,normalized growth,"S. cerevisiae deletion strains, locus YNL175C, strain NOP13, active compounds read low",1.02
same,normalized growth,"S. cerevisiae deletion strains, locus YNL183C, strain NPR1, active compounds read low",0.987
same,normalized growth,"S. cerevisiae deletion strains, locus YNL197C, strain WHI3, active compounds read low",1.12
same,normalized growth,"S. cerevisiae deletion strains, locus YNL209W, strain ssb2, active compounds read low",0.959
same,normalized growth,"S. cerevisiae deletion strains, locus YNL224C, strain SQS1, active compounds read low",1.01
same,normalized growth,"S. cerevisiae deletion strains, locus YNL233W, strain BNI4, active compounds read low",0.984
same,normalized growth,"S. cerevisiae deletion strains, locus YNL248C, strain rpa49, active compounds read low",1.03
same,normalized growth,"S. cerevisiae deletion strains, locus YNL250W, strain rad50, active compounds read low",1.01
same,normalized growth,"S. cerevisiae deletion strains, locus YNL271C, strain bni1, active compounds read low",1.01
same,normalized growth,"S. cerevisiae deletion strains, locus YNL298W, strain CLA4, active compounds read low",1.01
same,normalized growth,"S. cerevisiae deletion strains, locus YNL307C, strain MCK1, active compounds read low",1
same,normalized growth,"S. cerevisiae deletion strains, locus YNL322C, strain KRE1 (second series), active compounds read low",0.963
same,normalized growth,"S. cerevisiae deletion strains, locus YNL322C, strain KRE1, active compounds read low",0.995
same,normalized growth,"S. cerevisiae deletion strains, locus YNR049C, strain mso1, active compounds read low",0.956
same,normalized growth,"S. cerevisiae deletion strains, locus YNR052C, strain pop2, active compounds read low",1
same,normalized growth,"S. cerevisiae deletion strains, locus YOL006C, strain TOP1, active compounds read low",1.04
same,normalized growth,"S. cerevisiae deletion strains, locus YOL012C, strain htz1",0.798
same,normalized growth,"S. cerevisiae deletion strains, locus YOL147C, strain pex11, active compounds read low",0.998
same,normalized growth,"S. cerevisiae deletion strains, locus YOR001W, strain rrp6, active compounds read low",0.979
same,normalized growth,"S. cerevisiae deletion strains, locus YOR061W, strain CKA2, active compounds read low",1.01
same,normalized growth,"S. cerevisiae deletion strains, locus YOR069W, strain VPS5, active compounds read low",1
same,normalized growth,"S. cerevisiae deletion strains, locus YOR070C, strain gyp1, active compounds read low",0.993
same,normalized growth,"S. cerevisiae deletion strains, locus YOR080W, strain dia2, active compounds read low",0.956
same,normalized growth,"S. cerevisiae deletion strains, locus YOR083W, strain WHI5 (second series), active compounds read low",1.02
same,normalized growth,"S. cerevisiae deletion strains, locus YOR083W, strain WHI5, active compounds read low",1.01
same,normalized growth,"S. cerevisiae deletion strains, locus YOR106W, strain vam3, active compounds read low",0.969
same,normalized growth,"S. cerevisiae deletion strains, locus YOR136W, strain idh2, active compounds read low",1.01
same,normalized growth,"S. cerevisiae deletion strains, locus YOR144C, strain elg1, active compounds read low",1
same,normalized growth,"S. cerevisiae deletion strains, locus YOR184W, strain ser1, active compounds read low",1.01
same,normalized growth,"S. cerevisiae deletion strains, locus YOR231W, strain MKK1, active compounds read low",1.04
same,normalized growth,"S. cerevisiae deletion strains, locus YOR265W, strain rbl2, active compounds read low",0.963
same,normalized growth,"S. cerevisiae deletion strains, locus YOR270C, strain vph1, active compounds read low",0.988
same,normalized growth,"S. cerevisiae deletion strains, locus YOR290C, strain snf2, active compounds read low",0.952
same,normalized growth,"S. cerevisiae deletion strains, locus YOR316C, strain cot1, active compounds read low",1.01
same,normalized growth,"S. cerevisiae deletion strains, locus YPL051W, strain arl3, active compounds read low",0.949
same,normalized growth,"S. cerevisiae deletion strains, locus YPL055C, strain LGE1, active compounds read low",0.998
same,normalized growth,"S. cerevisiae deletion strains, locus YPL078C, strain atp4, active compounds read low",1.02
same,normalized growth,"S. cerevisiae deletion strains, locus YPL106C, strain sse1, active compounds read low",0.929
same,normalized growth,"S. cerevisiae deletion strains, locus YPL240C, strain hsp82, active compounds read low",0.974
same,normalized growth,"S. cerevisiae deletion strains, locus YPL241C, strain CIN2, active compounds read low",0.998 and 1.01
same,normalized growth,"S. cerevisiae deletion strains, locus YPL256C, strain CLN2, active compounds read low",1.09
same,normalized growth,"S. cerevisiae deletion strains, locus YPR119W, strain clb2, active compounds read low",0.996
same,normalized growth,"S. cerevisiae deletion strains, locus YPR141C, strain kar3, active compounds read low",0.992
same,normalized growth,"S. cerevisiae deletion strains, locus YPR163C, strain tif3, active compounds read low",0.991
same,normalized growth,"S. cerevisiae deletion strains, locus YPR167C, strain met16, active compounds read low",1
same,normalized growth,"S. cerevisiae deletion strains, strain wtn01, active compounds read low",1.04
same,normalized growth,"S. cerevisiae strains, strain wild type, active compounds read low",1
